Values without a mark were called inactive. Results filed as inconclusive are left out. Activity calls are given as the source filed them. Unless noted, calls come from the whole dose curve; as a rule, active = well fitted curve in the direction sought with a large enough effect in the repeat runs; inconclusive = weak or mixed curves; inactive = no such curve, though single readings can be large; an effect the other way counts as inactive or inconclusive.

Data on eight compounds can be found in PubChem BioAssay (Tox21).

In assay [1] the target is Thyrotropin receptor (Homo sapiens) (UniProt P16473). Description: qHTS assay to identify small molecule agonists of the thyroid stimulating hormone receptor (TSHR) signaling pathway (AID 1224843; calls by dose curve; note: nearly all actives have a fitted effect of over 45% in size). Put shortly: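 Agonist-mode screen: TSHR HEK293 cells received test chemicals for half an hour at room temperature, then HTRF cAMP detection reagents for one hour prior to fluorescence measurement. Each chemical ran as a 15-concentration series, triplicated.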
In general terms: Quantitative high-throughput screening tests each substance at several concentrations.

Assay [2] is described as follows: qHTS assay to identify small molecule agonists of the hypoxia (HIF-1) signaling pathway - cell viability counter screen (AID 1224844; calls by dose curve; note: nearly all actives have a fitted effect of over 50% in size). The method, boiled down: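 In this counter screen, HRE-bla ME-180 cell viability after 17 hrs of compound exposure at 37C was read by CellTiter-Glo luminescence, multiplexed with the beta-lactamase reporter measurement.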
Assay [3] is described as follows: qHTS assay to identify small molecule agonists of H2AX (AID 1224845; active = well fitted activation curve with a large enough effect in the signal ratio in the repeat runs, not every such curve was filed as active; the % refers to the signal ratio). Put shortly:
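Wild-type CHO-K1 cells, plated overnight, exposed 3hr at 37C to 15 concentrations (0.76% DMSO final). Lysed, then HTRF anti-pH2AX (S139) cryptate and anti-H2AX-d2 antibodies, 24 hr room temperature; 665/620 nm emission read.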

Assay [4] in a line: qHTS assay to identify small molecule agonists of the hypoxia (HIF-1) signaling pathway (AID 1224846; active = well fitted activation curve with a large enough effect in the signal ratio in the repeat runs, not every such curve was filed as active; the % refers to the signal ratio). Put shortly: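 ME-180 HRE-bla reporter cells; compounds in DMSO, 17 h at 37C; read-out beta-lactamase via CCF4-AM FRET.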
Assay [5] can be described thus: qHTS assay to identify small molecule agonists of H2AX - cell viability counter screen (AID 1224847; calls by dose curve; note: nearly all actives have a fitted effect of over 30% in size; note: potency is the fitted concentration of half-maximal effect). The method, boiled down: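 Counter-screen for viability: CellTiter-Glo ATP luminescence read after 3 h compound treatment (15-point titration, 0.76% DMSO final) of CHO-K1 cells at 37C, with 30 min room-temperature reagent incubation.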
Assay [6] is described as follows: qHTS assay to identify small molecule antagonists of the estrogen related receptor (ERR) signaling pathway from Tox21 library (AID 1224848). Note: nearly all actives have a fitted effect of over 50% in size. Note: potency is the fitted concentration of half-maximal effect. Put shortly:
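Quantitative high-throughput format: ERR reporter cells (2,000/well) pre-incubated 6 h, treated 18 h at 37 C with compounds in DMSO alongside positive and negative controls, then read by ONE-Glo luminescence.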

Assay [7] can be described thus: qHTS assay to identify small molecule agonists of the estrogen related receptor (ERR) signaling pathway from Tox21 library (AID 1224849; calls by dose curve; note: nearly all actives have a fitted effect of over 15% in size). The following applies: ERR reporter cell line, ONE-Glo luciferase, 18 h; at 92.4 µM (top of the series) unless noted. Put shortly: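 Luciferase activity in ERR pathway reporter cells served as the agonist readout; exposure lasted 18 h at 37 C, with ONE-Glo detection after 30 min at room temperature.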

The nature of assay [8]: qHTS RealTime-Glo MT Cell Viability Assay in HEK293 cells - 32 hour (AID 1224868). Note: top concentration of the series differs between compounds; nearly all actives have a fitted effect of over 50% in size. Put shortly:
(§1)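 Assay medium contained NanoLuc luciferase plus cell-permeant prosubstrate, added with HEK293 cells at 600 cells/well. After 5 h at 37 C/5% CO2 compounds were added; plates stayed at 37 C for 40 h with serial luminescence reads.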

Assay [9] in a line: A CellTox Green Cytotoxicity Assay to monitor cytotoxicity in HEK293 cells - 0 hour (AID 1224869). Note: nearly all actives have a fitted effect of over 50% in size. Put shortly: (§2)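 Real-time, in one plate: 600 HEK293 cells/well with dead-cell DNA dye, pinned compound after 5 h, 37 C incubation over 40 h; viable cells give no appreciable fluorescence.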
Assay [10] is described as follows: qHTS RealTime-Glo MT Cell Viability Assay in HepG2 cells - 40 hour (AID 1224870). Note: nearly all actives have a fitted effect of over 50% in size. The method, boiled down: (§3)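 HepG2 cells (600/well) mixed with RealTime-Glo MT reagent, settled 5 h at 37 C/5% CO2 before compound addition. Nonlytic NanoLuc luminescence from viable-cell prosubstrate reduction read repeatedly during 40 h treatment at 37 C.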
Assay [11] can be described thus: A CellTox Green Cytotoxicity Assay to monitor cytotoxicity in HEK293 cells - 40 hour (AID 1224871). Note: nearly all actives have a fitted effect of over 45% in size. Put shortly:
as §2

The nature of assay [12]: qHTS RealTime-Glo MT Cell Viability Assay in HEK293 cells - 16 hour (AID 1224872). Note: nearly all actives have a fitted effect of over 50% in size. Note: potency is the fitted concentration of half-maximal effect. Put shortly:
as §1

Assay [13] in a line: qHTS RealTime-Glo MT Cell Viability Assay in HepG2 cells - 8 hour (AID 1224873). Note: nearly all actives have a fitted effect of over 55% in size. The method, boiled down:
as §3

Assay [14] is described as follows: qHTS RealTime-Glo MT Cell Viability Assay in HEK293 cells - 40 hour (AID 1224874). Note: nearly all actives have a fitted effect of over 50% in size. Particulars: RealTime-Glo luminescence; max response: stronger effect = lower value. Put shortly: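 Kinetic, non-lysing viability readout. Seed HEK293 (600/well) with reagent, incubate 5 h at 37 C/5% CO2, pin 23 nL compound in DMSO, incubate at 37 C, read luminescence at 0, 8, 16, 24, 32, 40 h.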

Assay [15] is described as follows: A CellTox Green Cytotoxicity Assay to monitor cytotoxicity in HEK293 cells - 24 hour (AID 1224875). Note: nearly all actives have a fitted effect of over 45% in size. The method, boiled down: as §2
Assay [16] in a line: qHTS RealTime-Glo MT Cell Viability Assay in HepG2 cells - 32 hour (AID 1224877). Note: nearly all actives have a fitted effect of over 55% in size. The method, boiled down: (§4)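 qHTS, HepG2, 600 cells/well, RealTime-Glo (NanoLuc + prosubstrate) added with cells; 5 h preincubation; DMSO compound addition; 37 C; luminescence at 0/8/16/24/32/40 h.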
Assay [17] is described as follows: A CellTox Green Cytotoxicity Assay to monitor cytotoxicity in HepG2 cells - 24 hour (AID 1224878). Note: nearly all actives have a fitted effect of over 45% in size. Put shortly:
(§5)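 Cytotoxicity was tracked as dead-cell DNA fluorescence in HepG2 cells treated with test compounds at 37 C; each time-point value comes from one kinetic series spanning 0, 8, 16, 24, 32 and 40 h.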

The nature of assay [18]: A CellTox Green Cytotoxicity Assay to monitor cytotoxicity in HepG2 cells - 40 hour (AID 1224879). Note: nearly all actives have a fitted effect of over 40% in size. Put shortly: as §5
The nature of assay [19]: qHTS RealTime-Glo MT Cell Viability Assay in HepG2 cells - 24 hour (AID 1224867). Note: nearly all actives have a fitted effect of over 50% in size. The method, boiled down: as §4
Assay [20] is described as follows: A CellTox Green Cytotoxicity Assay to monitor cytotoxicity in HepG2 cells - 16 hour (AID 1224876). Note: nearly all actives have a fitted effect of over 45% in size. The method, boiled down:
as §5
% is set by controls: 0 for no effect and ±100 for the full control effect.

Chain of Thyrotropin receptor (Homo sapiens) (P16473 whole entry, looked up): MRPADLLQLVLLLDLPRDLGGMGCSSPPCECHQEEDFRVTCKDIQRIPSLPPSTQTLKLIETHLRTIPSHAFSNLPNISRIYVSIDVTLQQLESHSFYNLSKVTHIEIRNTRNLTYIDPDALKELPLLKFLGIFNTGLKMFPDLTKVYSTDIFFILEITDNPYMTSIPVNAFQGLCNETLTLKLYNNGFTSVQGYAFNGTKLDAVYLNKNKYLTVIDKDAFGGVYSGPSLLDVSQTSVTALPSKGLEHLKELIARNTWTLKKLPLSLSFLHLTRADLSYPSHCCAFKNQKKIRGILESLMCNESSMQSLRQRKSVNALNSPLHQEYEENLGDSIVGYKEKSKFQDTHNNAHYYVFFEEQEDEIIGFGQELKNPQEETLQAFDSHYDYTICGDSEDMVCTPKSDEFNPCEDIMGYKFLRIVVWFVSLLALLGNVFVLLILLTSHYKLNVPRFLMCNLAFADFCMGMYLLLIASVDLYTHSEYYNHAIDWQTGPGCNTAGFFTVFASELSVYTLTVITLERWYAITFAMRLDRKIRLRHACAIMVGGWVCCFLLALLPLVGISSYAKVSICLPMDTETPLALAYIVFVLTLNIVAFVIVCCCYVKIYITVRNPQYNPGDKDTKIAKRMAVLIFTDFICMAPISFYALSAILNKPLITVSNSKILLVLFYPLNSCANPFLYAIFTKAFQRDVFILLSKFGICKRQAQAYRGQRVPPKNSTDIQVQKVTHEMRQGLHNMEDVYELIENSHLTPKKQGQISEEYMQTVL

With `C[C@H]1CNCCc2ccc(Cl)cc21`, the Potency entry in assay [1], in assay [2], in assay [3], in [5], in assay [6] and in [8] was “inactive” throughout. Moreover, the Potency entry in assay [9], in [10], in [11], in assay [12], in assay [13] and in [15] was “inactive” in each case. For the same compound, the Potency entry in [16], in assay [17] and in assay [18] was “inactive” throughout. Besides, the compound was classed as inactive in assay [4]. Further, the activity change, positive = activation in [7] is -0.2% [at 42.5 µM]. In addition, the max response in assay [14] was -6.61%.

On to `Brc1ccccc1`, for which the Potency entry in assay [1], in [2], in assay [3], in assay [5], in assay [19] and in assay [8] was “inactive” each time. The Potency result in assay [9], in assay [10], in assay [11], in assay [12], in [13] and in assay [15] was “inactive” throughout. The Potency result in assay [16], in assay [17] and in [18] was “inactive” each time. Also, the compound was called inactive in assay [4]. In assay [14], the max response is -2.8%.

In the case of `CCCCNP(N)(N)=S`, the Potency entry in assay [1], in assay [2], in assay [3], in assay [5], in assay [19] and in assay [8] was “inactive” throughout. The Potency result in assay [9], in assay [10], in [12], in assay [13], in [15] and in [20] was “inactive” each time. For the same compound, the Potency entry in [16], in [17] and in assay [18] was “inactive” throughout. The compound was classed as inactive in assay [4]. In addition, the max response in [14] was 0.198%.

Take `CC(=O)NC1CCSC1=O` (stereo not drawn): the Potency entry in [1], in [2], in [3], in assay [5], in assay [6] and in assay [19] was “inactive” in each case. In addition, the Potency entry in assay [8], in [9], in assay [10], in assay [11], in assay [15] and in [20] was “inactive” each time. Moreover, the Potency entry in assay [16], in assay [17] and in [18] was “inactive” throughout. In addition, in assay [4], the call was inactive. Besides, in [7], the activity change, positive = activation was 1.16% [at 42.5 µM]. Also, in assay [14], the max response was -1.76%.

As for `CC(C)N(C(=O)COc1nnc(C(F)(F)F)s1)c1ccc(F)cc1`, the Potency result in assay [1], in assay [2], in assay [3], in [5], in [9] and in assay [11] was “inactive” throughout. The Potency result in assay [15], in assay [20], in assay [17] and in assay [18] was “inactive” in each case. Moreover, the compound was called inactive in [4]. Besides, the figures for the Potency in [6] and in assay [12] were 54.5 µM (active) and 34.7 µM (active), respectively. In addition, the activity change, positive = activation in [7] was -34.1%.

On to `CNC(C)Cc1ccccc1OC` (stereo not drawn), for which the Potency entry in [1], in assay [2], in assay [3], in assay [5], in assay [19] and in assay [8] was “inactive” throughout. The Potency entry in [9], in assay [10], in assay [11], in assay [12], in [13] and in assay [15] was “inactive” throughout. In addition, the Potency result in assay [16], in assay [17] and in assay [18] was “inactive” each time. In addition, the result in [4] was inactive. Further, the max response in assay [14] was 1.99%.

As to `COP(=S)(OC)Oc1ccc([N+](=O)[O-])cc1Cl`, the Potency entry in assay [1], in [2], in [3], in assay [5], in [8] and in assay [9] was “inactive” in each case. Further, the Potency result in assay [10], in [11], in [15], in assay [20], in [16] and in [17] was “inactive” in each case. Besides, in assay [18], the Potency result is “inactive”. In [4], the compound was classed as inactive. The activity change, positive = activation in assay [7] was -29.5%. For the same compound, in assay [14], the max response was -20.6%.

In the case of `N#Cc1cc(I)c(O)c(I)c1`, the Potency entry in assay [1], in [2], in assay [3], in [9], in assay [10] and in [11] was “inactive” each time. The Potency result in assay [13], in [15], in [20], in assay [16], in [17] and in assay [18] was “inactive” throughout. In addition, the result in assay [4] was inactive. Moreover, the Potency in assay [5] is 28.4 µM (active); in [6], 24.3 µM (active). Also, the activity change, positive = activation in assay [7] is -66.8%.
